Mtb bLac sens: beta-lactam sensitization of Mtb H37Rv | M. tuberculosis H37Rv growth with meropenem, percent inhibition | inhibition, % at 25 µM | hit rate 0.27% among 330,000; call rule not given here;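 note: growth measured after seven days incubation then overnight dye step; 0% = bacteria only wells and 100% = bacteria with antibiotic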
RecA splice inh: inhibitors of M. tuberculosis RecA intein splicing | hit rate 0.75% among 290,000 | P9WHJ3 | inhibition, % (test concentration not listed) | cell-free RecA intein splicing, fluorescence; in the data active = inhibition above about 30%;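 note: 0% = vehicle wells and 100% = reference inhibitor control wells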
Target sequence (P9WHJ3 whole entry, looked up, canonical isoform): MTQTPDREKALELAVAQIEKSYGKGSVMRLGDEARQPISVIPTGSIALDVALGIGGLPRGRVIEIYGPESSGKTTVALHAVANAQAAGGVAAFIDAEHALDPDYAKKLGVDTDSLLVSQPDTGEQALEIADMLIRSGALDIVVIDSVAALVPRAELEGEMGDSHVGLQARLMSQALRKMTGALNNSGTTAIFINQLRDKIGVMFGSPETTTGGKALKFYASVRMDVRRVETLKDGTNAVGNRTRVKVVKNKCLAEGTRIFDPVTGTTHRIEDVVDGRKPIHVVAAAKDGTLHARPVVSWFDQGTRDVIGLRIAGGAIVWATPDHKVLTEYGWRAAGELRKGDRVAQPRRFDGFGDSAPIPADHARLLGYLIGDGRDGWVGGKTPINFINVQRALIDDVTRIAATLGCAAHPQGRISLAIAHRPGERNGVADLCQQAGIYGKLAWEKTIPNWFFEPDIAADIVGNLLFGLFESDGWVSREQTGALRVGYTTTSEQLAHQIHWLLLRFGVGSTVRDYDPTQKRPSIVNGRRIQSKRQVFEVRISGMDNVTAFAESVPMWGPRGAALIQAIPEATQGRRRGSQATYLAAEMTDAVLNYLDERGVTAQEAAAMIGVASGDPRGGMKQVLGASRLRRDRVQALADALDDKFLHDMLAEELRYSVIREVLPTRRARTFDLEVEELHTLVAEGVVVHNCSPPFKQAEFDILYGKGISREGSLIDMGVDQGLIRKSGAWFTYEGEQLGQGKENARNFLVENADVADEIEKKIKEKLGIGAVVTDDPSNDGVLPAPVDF
Mtb FBA inh: Mtb fructose-bisphosphate aldolase inhibition; hit rate 2.3% among 360,000; inhibition, % at 1 µM; AID 588726; purified M. tuberculosis FBA, fluorescence read-out; in the data active = inhibition above about 27%;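 note: 0% = vehicle and 100% = reference inhibitor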
GDH-TPI inh: GDH-TPI coupled enzyme inhibition counter-screen; GDH-TPI coupled enzyme counterscreen, NADH absorbance; inhibition, % at 4.8 µM; hit rate 1.2% among 360,000; AID 588335; in the data active = inhibition above about 30%;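 note: 0% = DMSO wells and 100% = wells lacking the enzyme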
Rv3671c inh: Rv3671c (M. tuberculosis) protease inhibition | AID 2606 | hit rate 0.048% among 320,000 | inhibition, % at 5.96 µM | P9WHR9; in the data active = inhibition above about 38%;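 note: extracellular domain of Rv3671c used as enzyme; 0% = enzyme with DMSO and 100% = no enzyme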
Mtb UGM inh: Mtb UDP-galactopyranose mutase inhibition; purified UGM, fluorescence polarization probe displacement; hit rate 0.06% among 320,000; P9WIQ1; inhibition, % at 10 µM; AID 504406; in the data active = inhibition above about 10%, passing the limit was not always enough
* hit, by the source's call; i = inactive; / = no result given; + = active, no number. Compounds with a hit are over-represented: about 4% of the library has one in this group of screens.

SMILES	Mtb bLac sens	RecA splice inh	Mtb FBA inh	GDH-TPI inh	Rv3671c inh	Mtb UGM inh
O=C1N=C(N2CCc3ccccc3C2)S/C1=C\c1cccc(O)c1	54.2	8.6	-2.4	31.9*	-8.6	-0.2
CCOC(=O)CNc1c(-c2ccc(F)cc2)nc2cnccn12	-8.7	-106.3	86.6*	5.7	-5.5	1.8
Cc1ccc(C(=O)OCC(=O)N2CCC(C)CC2)cc1S(=O)(=O)N1CCCCC1	-12.3	1.6	-0.6	8.8	3.0	-0.1
CC(/C=C/c1ccc2c(c1)OCO2)=N/NC(=O)c1ccc(C)nc1	61.9	-2.0	3.6	36.3*	1.1	2.5
COc1ccc(CNC(=O)c2cc3c(=O)n4cccc(C)c4nc3n(CC3CCCO3)c2=N)cc1 (centres undefined)	-1.6	-30.7	14.5	4.3	-11.0	5.2
CCN1C(=O)[C@H]2[C@@H](c3ccc(-c4ccc(F)cc4)c(OC)c3)N[C@@](C)(C(=O)OC)[C@H]2C1=O	-2.9	3.4	15.5	16.4	-5.6	0.5
COc1cc(/C=C2\SC(N)=NC2=O)ccc1OCC(=O)Nc1ccc(C)cc1	14.5	-3.5	-0.6	19.9	-45.9	-0.7
CC(=O)N1CCN(C(=O)c2cc(S(=O)(=O)N(C)c3ccc(F)cc3)ccc2Cl)CC1	-11.2	1.1	-2.4	-2.8	1.6	-1.9
COC(=O)c1ccc(N=NN2CCCCCC2)cc1	2.4	5.6	4.0	31.9*	-2.8	-0.3
O=C(Cc1ccc(F)cc1)Nc1ccc2[nH]ncc2c1	3.8	-0.4	-1.9	-1.6	11.3	0.1
c1ccc(C2[C@H]3CN(CC4CCCCC4)[C@H](c4ccccc4)C34CC2(c2cccnc2)C4)cc1 (some centres undefined)	97.2	24.2	-3.6	-15.5	0.2	-0.8
CC(=O)N(C)c1ccc(NC(=S)NC(=O)/C=C/c2ccco2)cc1	2.0	0.2	-7.1	40.2*	-8.4	5.3
COc1cc(Cl)cc(C=O)c1OCC(=O)O	-9.0	-0.9	1.8	4.3	-5.0	3.8
O=C(COC(=O)CCC1CCCC1)Nc1ccc(Cl)cc1F	3.3	-1.2	-2.0	-2.2	-10.5	0.4
O=c1/c(=C/c2ccco2)sc2n1CN(c1cccc(Br)c1)CN=2	-4.6	-2.6	-9.2	38.2*	0.7	-3.7
O=C(O)COc1ccc(NC(=O)c2ccco2)cc1	-3.9	0.3	3.0	7.4	-9.2	-0.1
COC(=O)N/N=C/c1ccc(-c2ccccc2Cl)o1	-3.7	1.3	0.1	35.2*	-5.6	1.4
O=C(Nc1ccc2nc(-c3cccs3)[nH]c2c1)c1cccs1	-4.5	0.0	8.6	53.6*	-4.2	-0.2
Cc1onc(-c2ccccc2)c1C(=O)N/N=C/C=C/c1ccccc1	-3.3	1.0	4.7	23.0	8.9	-1.3
COc1ccc(-c2cc(=O)oc3cc(O)ccc23)cc1	-3.2	-48.9	22.6	14.7	3.5	-3.9
Cc1ccccc1OCC(=O)OC(C)C(=O)NC1CCCC1 (centres undefined)	-5.5	/	-2.5	-3.5	5.1	-3.0
O=C(Nc1ccncc1)c1ccc(Cl)c(S(=O)(=O)N2CCc3ccccc32)c1	69.3	13.8	3.8	1.4	-38.4	0.5
Cc1ccc(S(=O)(=O)NC(=O)c2ccc(-c3ccc(C)c4ccccc34)o2)cc1	-8.3	20.0	130.5*	29.3	-16.0	-0.7
CC1=CN2C(c3cccc([N+](=O)[O-])c3)=NON(c3ccc(C)cn3)C2C=C1 (centres undefined)	/	/	2.6	/	/	/
O=C(N/N=C/c1cccnc1)c1ccccc1	-5.1	-3.4	-4.5	-9.0	0.2	0.2
SMILES	Mtb bLac sens	RecA splice inh	Mtb FBA inh	GDH-TPI inh	Rv3671c inh	Mtb UGM inh
C/C(CC(=O)Nc1ccccn1)=N\NC(=O)c1ccc(C)cc1	2.8	46.9*	4.9	4.8	-6.8	-3.3
COc1ccccc1N1CC(C(=O)Nc2nnc(SCc3cccnc3)s2)CC1=O (centres undefined)	-2.8	1.0	4.9	-4.6	-1.9	-1.0
BrC(/C=N/N1CCN(Cc2ccccc2)CC1)=C/c1ccccc1	-3.5	9.6	0.1	31.0*	-4.8	0.4
CCN(CC)CCNC(=O)c1cc2cc3ccc(OC)cc3nc2o1	-1.5	-4.1	+	27.2	0.5	-2.5
N/C(=N\N=C\c1ccco1)SC1CC(=O)N(c2ccc(C(=O)O)cc2)C1=O (centres undefined)	4.0	-0.2	-7.3	45.0*	2.7	4.4
CC(C)c1ccc(N(CC(=O)NCC2CCCO2)C(=O)Cn2nnc(-c3cccs3)n2)cc1 (centres undefined)	-5.9	1.9	-1.8	-3.5	-3.6	1.6
COc1ccc(/C=C/C(=O)c2ccc[nH]2)c(OC)c1OC	1.6	2.6	0.0	25.9	0.7	-4.4
CN(C)CCOc1ccc(/C(=C(/CCCl)c2ccccc2)c2ccccc2)cc1	55.9	32.6*	5.2	1.4	-0.6	/
O=C(CCl)NCc1c(Cl)cccc1-n1cccc1	97.6	46.1*	1.3	6.6	-11.5	-1.6
OCC[C@@H]1C[C@H](O)[C@@H](O)[C@@]2(OCc3cc(Cl)ccc32)O1	/	/	-1.9	-6.2	/	/
CCN(CC)CCN(Cc1cc2cc3c(cc2[nH]c1=O)OCCO3)C(=S)NCCCN(C)C	-1.9	-2.5	12.0	2.2	-7.3	1.5
Cc1ccc(/C=c2\sc3n(c2=O)CN(c2cccc(Br)c2)CN=3)o1	7.9	-2.2	-1.0	18.9	3.6	-1.4
Cc1ccc(-c2cc(-c3ccc(C)o3)nc(N)c2C#N)cc1	36.2	-4.5	18.9	11.9	1.6	3.0
CC(C)N1CCc2c(sc(N)c2C#N)C1	-6.0	-52.2	22.5	32.0*	-14.6	2.5
CCOC(=O)Cc1cnc(N)s1	-9.1	1.3	-0.1	-0.6	-0.5	2.6
Cc1cc(=O)oc2c(C)c(OC(C)C(=O)NCCN3CCOCC3)ccc12 (centres undefined)	1.8	-1.5	12.6	5.0	5.4	1.1
O=C(CN1CCN(Cc2ccccc2Cl)CC1)N/N=C/C=C/c1ccco1	40.7	0.8	-2.2	61.4*	0.7	-0.1
CC(=O)Oc1ccc2c(C)cc(=O)oc2c1	77.2	-27.5	+	-7.6	1.8	-4.4
N#CC(c1ccc(O)cc1)N1CCOCC1 (centres undefined)	3.5	-1.6	-1.5	31.2*	-0.7	1.4
COCCn1c(C)cc(C(=O)CSc2nc(C)nc3sc4c(c23)CCC4)c1C	1.1	-0.7	4.4	10.8	2.1	1.0
Cc1cc(C)n2nc3nc(N4CCCCC4)nc(-c4ccco4)c3c2n1	-2.9	-11.5	37.5*	15.5	-3.1	-0.7
COC(=O)N/N=C/c1ccc(-c2ccc(Cl)cc2Cl)o1	94.9	0.0	3.9	33.7*	-13.9	-1.7
CCn1nc(C)c(C2C(C#N)=C(N)Oc3n[nH]c(C)c32)c1C (centres undefined)	2.3	41.6*	1.4	4.0	-0.5	-2.3
CCCCOc1ccc(C(=O)C(CN2CCOCC2)c2ccccc2)cc1 (centres undefined)	99.2	31.6*	-8.3	12.9	-5.3	-0.9
CCN(CC)CCOc1nnc(-c2ccc(OC)cc2)c2ccccc12	-0.5	-2.5	1.3	2.9	6.1	-1.2
O=c1c2ccccc2nc(/C=C/c2cccnc2)n1Cc1ccccc1	/	49.0*	-1.2	14.8	/	/
